GPR151 ag = activators of human GPR151, primary screen, cell-based, PathHunter beta-arrestin, luminescence | PathHunter beta-arrestin GPR151 cells | actives 1% (n = 650,000) | AID 1508602, 2020 | G-protein coupled receptor 151 (Homo sapiens), Q8TDV0 | activation, % at 11.2 µM; in the data active means activation above about 4.9%;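 further: 0% = median of compound wells and 100% = cells with positive control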
TEAD-YAP block = TEAD-YAP interaction inhibition, primary screen, TEAD-YAP interaction inhibitor project, luminescence, HEK-TIYL cells | TEAD-Gal4/YAP UAS-luciferase luminescence | inhibition, % at 9.12 µM | actives 1.4% (n = 640,000); in the data active means inhibition above about 32%;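 further: 0% = median of test compound wells and 100% = reference inhibitor wells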
FBW7 act = FBW7 E3 ligase activators, primary screen, biochemical, AlphaScreen, human. F-box/WD repeat-containing protein 7 (Homo sapiens), Q969H0. AlphaScreen FBW7–phospho-cyclin E peptide binding, activator screen. normalized activity (activation), % at 26.1 µM. actives 0.13% (n = 650,000); in the data active means normalized activity above about 1.9%;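 further: purified mutant Fbw7 with reduced substrate affinity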
MITF inh = MITF inhibitors, primary screen, biochemical, AlphaScreen, human | AID 1259374, 2018 | AlphaScreen MITF homodimerization, bead proximity signal | inhibition, % at 2.6 µM | actives 0.91% (n = 650,000); in the data active means inhibition above about 50%;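 further: 0% = vehicle wells with protein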
Target sequence (O75030 whole entry, looked up): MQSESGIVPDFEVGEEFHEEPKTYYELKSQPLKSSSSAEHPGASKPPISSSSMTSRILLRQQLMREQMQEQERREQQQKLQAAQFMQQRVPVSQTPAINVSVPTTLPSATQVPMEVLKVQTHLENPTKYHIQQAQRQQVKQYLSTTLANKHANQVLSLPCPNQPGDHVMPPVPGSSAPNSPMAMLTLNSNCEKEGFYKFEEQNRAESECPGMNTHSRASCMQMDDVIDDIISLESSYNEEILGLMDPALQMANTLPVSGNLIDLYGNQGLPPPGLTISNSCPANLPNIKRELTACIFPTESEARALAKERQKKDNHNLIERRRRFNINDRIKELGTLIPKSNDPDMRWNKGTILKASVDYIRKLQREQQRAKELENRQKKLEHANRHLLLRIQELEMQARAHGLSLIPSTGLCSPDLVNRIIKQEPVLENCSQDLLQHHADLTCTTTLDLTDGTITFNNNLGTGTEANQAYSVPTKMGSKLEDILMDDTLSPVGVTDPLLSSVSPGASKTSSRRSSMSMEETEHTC
* = called active by the depositor; / = no result given. Shown are actives, neighbours in structure and some others; about 3.5% of the full set was active somewhere.

SMILES | GPR151 ag | TEAD-YAP block | FBW7 act | MITF inh
CC1CCCN(c2cc(NCCN(C)CCO)c3c4c(onc24)-c2ccccc2C3=O)C1 (stereo unspecified) | -2 | 39* | -1 | 61*
CCN(CC)S(=O)(=O)c1ccc(N2CCN(c3ccccc3OC)CC2)c(N)c1 | 1 | 33* | 0 | 4
CC(C)OCc1cc(CN2CCCCC2)c(O)c2ncccc12 | -1 | 86* | -1 | 104*
CC1=NN(c2ccccc2)C(=O)/C1=C/c1ccc(-c2cccc(C(=O)O)c2)o1 | 0 | -3 | -1 | 10
CNc1oc(-c2ccc(Cl)cc2)nc1S(=O)(=O)c1ccccc1 | 4 | -4 | 0 | 3
COc1cc2ccc(=O)oc2cc1O | -1 | 7 | 0 | 2
O=C(COC(=O)[C@@H]1CCCN1/C=C/C(=O)C(F)(F)F)Nc1ccc([N+](=O)[O-])cc1 | 0 | 1 | 0 | 3
COc1cc(-c2nc3ccccc3c(=O)[nH]2)cc(Cl)c1O | -2 | -8 | 0 | -11
COc1ccc(NC(=O)c2c(NC(=O)c3cccs3)sc3c2CCC(C)C3)cc1 (stereo unspecified) | 0 | -3 | 0 | -13
Cc1ncc(CO)c(/C=N/Nc2nc3ccccc3[nH]2)c1O | 1 | -11 | -1 | 86*
CCC(=O)Nc1sc(C(=O)NC2CCCCC2)c(C)c1C(=O)OC | 0 | 37* | 0 | -16
CC(=O)c1cc2c(cc1NC(=O)c1ccccc1)OCCO2 | 0 | 0 | 0 | 13
Oc1ccc(/C=N/Nc2nnc3c(n2)[nH]c2ccccc23)cc1 | -1 | -31 | 0 | 23
Cc1nc2ccccn2c1C(=O)NCC1COC(C)(C)O1 (stereo unspecified) | -1 | -7 | 0 | 17
CC(C)NC(=O)c1cnc(N2CCN(c3ccccn3)CC2)c2ccccc12 | 1 | 11 | 0 | -7
COC(=O)c1ccc(/C=N/NC(=O)C2COc3ccccc3O2)cc1 (stereo unspecified) | 1 | 12 | 0 | -15
CCOC(=O)c1cccc(Nc2cc(C)nc3c(C)cc(C)cc23)c1 | 1 | -9 | 1 | 17
O=C1/C(=C\c2ccco2)CCC/C1=C\c1ccco1 | 0 | 0 | 0 | 83*
C/C=C/COC(=O)c1[nH]c2c(c1C)C(=O)CC(c1ccco1)C2 (stereo unspecified) | 2 | 57* | 0 | 10
COc1ccccc1/C=N/NC(=O)c1[nH]c(C)c(C(=O)N/N=C/c2ccccc2OC)c1C | 0 | 1 | 0 | -2
CCCCCCNc1ccc([N+](=O)[O-])cc1[N+](=O)[O-] | -1 | 4 | 0 | 13
O=C(N/N=C/c1cc(Cl)ccc1O)c1ccco1 | 0 | -48 | 0 | -52
COc1cccc(Nc2nnc(SCC(=O)NNC(=O)C3CC3)s2)c1 | 0 | 3 | 0 | 3
CC(=O)OCc1ccc([N+](=O)[O-])cc1OC(C)=O | 0 | 3 | 0 | -6
COc1ccc(-c2cnnc(NCc3cnc(C)cn3)n2)cc1 | 1 | 0 | 0 | 8
SMILES | GPR151 ag | TEAD-YAP block | FBW7 act | MITF inh
CCCCNC(=O)NCc1ccc(Cl)cc1 | -2 | -13 | 0 | 1
COC(=O)c1nc2n(n1)C(c1cc(OC)c(OC)c(OC)c1)C=C(c1cccs1)N2 (stereo unspecified) | 0 | 52* | 0 | -1
O=C(Cc1ccc(F)cc1)Nc1cc(-c2cn[nH]c2)ccn1 | 0 | 82* | 0 | -16
Clc1ccc2nc(C3CCN(Cc4nnnn4Cc4cccs4)CC3)[nH]c2c1 | -1 | 36* | 0 | 12
CC1CCN(c2nc(-c3ccc(C(C)(C)C)cc3)nc3ccccc23)CC1 | 0 | 49* | 0 | -3
COCCOC(=O)c1ccc(NC(=O)c2ccc(C(C)(C)C)cc2)cc1 | 0 | 46* | -1 | 1
CCOC(=O)C1CCCN(S(=O)(=O)c2cc(C(=O)Nc3ccc(Oc4ccccc4)cc3)ccc2F)C1 (stereo unspecified) | -1 | 53* | 0 | 8
Cc1ccc(NC(=O)c2cc([N+](=O)[O-])ccc2O)cc1 | -10 | 76* | 0 | 26
CCOc1ccc(N(C(C)C(=O)Nc2ccccc2C(=O)OC)S(C)(=O)=O)cc1 (stereo unspecified) | -1 | 35* | 0 | -10
O=C(c1cc(Cl)ccc1[N+](=O)[O-])n1cnc2ccccc21 | -1 | 9 | 1 | 15
N#C/C(=C\c1cc2ccccc2nc1Cl)c1nc(-c2ccc(Cl)cc2)cs1 | -1 | 5 | 0 | 19
Cc1ccc(Nc2nc(NCc3ccco3)c3ccccc3n2)cc1 | 1 | 46* | 0 | 5
C=CCc1cccc(/C=N/NC(=O)CCCO)c1O | 0 | 6 | 0 | 29
O=C(N1CCCCC1)n1nnc2ccccc21 | 0 | 75* | 1 | 2
O=C(/C=C\c1ccc2c(c1)OCO2)CC1(O)C(=O)Nc2ccc(Br)cc21 (stereo unspecified) | 1 | 12 | 0 | -2
COc1ccc(/C=C2/SC(=Nc3ccccc3Cl)NC2=O)cc1 | 1 | 37* | 0 | 3
CCn1cnc2c(Nc3ccc(C)cc3C)ncnc21 | -1 | -58 | 0 | 9
COc1ccc(C(Nc2cc(C)ccn2)c2ccc3cccnc3c2O)cc1OC (stereo unspecified) | -1 | 61* | 0 | 28
COc1ccc(/C=N/n2cnnc2)cc1COc1ccccc1F | 0 | 12 | 0 | 11
COc1ccc(C)cc1NC(=O)c1cc2c(CO)cnc(C)c2oc1=Nc1ccc(F)cc1 | 2 | -2 | 0 | 4
COc1ccc(-c2nc3ccc(C(=O)NCc4cccnc4)cc3nc2-c2ccc(OC)cc2)cc1 | 1 | 45* | 0 | 8
CCCNc1cc(-c2c(C)nn(C)c2C)nc(N)n1 | 1 | 40* | 0 | -7
Cc1cccc(NC(=O)CSc2nc(C)cc(C(F)(F)F)c2C#N)n1 | -2 | 88* | 1 | 14
CCN(CC(=O)Nc1cc(C)on1)c1cccc2ccccc12 | 1 | -2 | 0 | -9
CCN1C(=O)S/C(=C\c2ccc(Cl)cc2)C1=O | 0 | -10 | 0 | 8
O=C(c1cc(=O)c2ccccc2o1)N1CCCC1 | 1 | 16 | 0 | 1
O=C(c1ccc(Br)cc1)c1cc([N+](=O)[O-])ccc1N1CCOCC1 | 0 | 54* | 0 | 9
COc1ccc(CCN(C)C2CCCN(Cc3nccn3C)C2)cc1OC (stereo unspecified) | -1 | -4 | 0 | -4
Cc1ccccc1C(=O)Nc1sc2c(c1C(=O)N1CCC(C)CC1)CCCCC2 | -3 | 6 | 0 | -9
O=C(O)c1cc(O)c2c(c1)[C@@H]([C@H]1c3cc(C(=O)O)cc(O)c3C(=O)c3c(O[C@H]4O[C@H](CO)[C@@H](O)[C@H](O)[C@H]4O)cccc31)c1cccc(O[C@H]3O[C@H](CO)[C@@H](O)[C@H](O)[C@H]3O)c1C2=O | -1 | 5 | -1 | 121*

From PubChem BioAssay
